# Sampled rows, rich in hits. Any-hit rate of the full collection: about 5.1%.
# TMEM16A inh: TMEM16A chloride channel inhibitors, primary screen, cell-based, HTS. 310,000 tested, 1.2% active. HEK293 TMEM16A/YFP iodide influx fluorescence, ionomycin. normalized B-score (activity score, 25-100; higher = stronger inhibition) at 10 µM. AID 588511, 2011;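 active = ratio plate-corrected score three or more library SD toward inhibition, starting fluorescence score within five deviations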;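 also: score derived from kinetic fluorescence span divided by baseline fluorescence per well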
# Target sequence (Q8BHY3 whole entry, looked up): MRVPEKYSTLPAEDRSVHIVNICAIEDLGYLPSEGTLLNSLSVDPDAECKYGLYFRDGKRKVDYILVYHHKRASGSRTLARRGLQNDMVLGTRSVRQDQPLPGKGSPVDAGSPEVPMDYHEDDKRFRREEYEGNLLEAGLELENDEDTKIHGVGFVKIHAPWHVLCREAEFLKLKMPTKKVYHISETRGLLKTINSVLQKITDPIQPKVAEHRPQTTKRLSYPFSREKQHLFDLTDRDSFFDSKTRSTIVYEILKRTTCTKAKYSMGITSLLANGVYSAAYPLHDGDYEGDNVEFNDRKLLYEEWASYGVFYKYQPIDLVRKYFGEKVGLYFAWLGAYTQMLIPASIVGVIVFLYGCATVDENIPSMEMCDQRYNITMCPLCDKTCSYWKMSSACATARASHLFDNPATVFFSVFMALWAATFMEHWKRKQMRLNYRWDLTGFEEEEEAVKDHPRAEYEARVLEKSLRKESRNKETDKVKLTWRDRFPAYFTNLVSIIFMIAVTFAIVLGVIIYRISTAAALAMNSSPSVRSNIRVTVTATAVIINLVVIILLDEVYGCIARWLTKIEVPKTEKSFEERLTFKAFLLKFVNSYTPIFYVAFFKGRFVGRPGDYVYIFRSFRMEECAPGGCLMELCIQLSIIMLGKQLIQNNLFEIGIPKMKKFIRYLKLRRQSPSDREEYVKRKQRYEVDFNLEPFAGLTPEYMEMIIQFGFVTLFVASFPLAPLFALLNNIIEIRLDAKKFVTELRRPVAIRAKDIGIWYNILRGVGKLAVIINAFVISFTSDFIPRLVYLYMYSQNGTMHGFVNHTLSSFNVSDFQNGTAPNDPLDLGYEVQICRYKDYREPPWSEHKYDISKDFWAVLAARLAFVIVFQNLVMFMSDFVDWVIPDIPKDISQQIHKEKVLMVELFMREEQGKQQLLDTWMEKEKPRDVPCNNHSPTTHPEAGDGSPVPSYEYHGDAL
# CRFBP-R2 agonist: agonists of CRF-BP/CRF-R2 complex, primary screen, cell-based, HEK293, calcium dye fluorescence, uHTS; CRF-binding protein / CRF receptor 2 complex (human); calcium dye fluorescence (FLIPR); percent of saturating CRF peptide response; activation, % at 13.2 µM; 350,000 tested, 0.46% active;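 active = activation of at least 50%, plus an integration ratio under a set limit after plate pattern correction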;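 also: plate controls were neutral control wells without compound for no effect and CRF at EC100 for full effect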
# MPTP block: mitochondrial permeability transition pore inhibitors, primary screen, biochemical, isolated mouse mitochondria, absorbance. Ca2+ swelling absorbance, 30 min. 360,000 tested, 1.4% active. inhibition, % at 10 µM;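 active = inhibition of 50% or more, scaled per plate between neutral and stimulator controls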;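 also: 0% = DMSO wells given calcium and 100% = 1 mM EGTA wells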
# ANO1 activ: TMEM16A chloride channel activators or potentiators, primary screen, cell-based, HTS; Anoctamin-1 (Mus musculus), Q8BHY3; HEK293 TMEM16A/YFP-H148Q/I152L, iodide quench fluorescence; hits give low values; B-score at 10 µM; 340,000 tested, 0.3% active; AID 623877, 2012;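 active = fluorescence-ratio B-score plate-corrected deviation score at least 3 library SD below zero, with starting fluorescence score within 5 deviations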;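 also: channel opened by trigger with iodide after compound preincubation; score built on the fluorescence ratio of max minus min over baseline; more negative score means more quench and so TMEM16A activation or potentiation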
# GRIN3A LBD mod: binders of NR3A ligand-binding domain, primary screen, biophysical, differential scanning fluorimetry, uHTS. 340,000 tested, 2.5% active. NR3A LBD differential scanning fluorimetry, Tm shift; 0% = protein alone, 100% = glycine-bound protein. Tm shift relative to glycine control, % at 25 µM;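 active = melting temperature shift of at least 10% of the positive control shift, at one fixed dose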
# CRFBP-R2 block: antagonists of CRF-BP/CRF-R2 complex, primary screen, cell-based, HEK293, calcium dye fluorescence, uHTS; CRF-induced calcium fluorescence; inhibition, % at 11.8 µM; 350,000 tested, 0.59% active; AID 588475, 2011;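 active = inhibition of the ligand-induced calcium signal above about 50% at the single tested concentration, limit read from the data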
# Active calls of the source: *; i = inactive; . = no result shown.
SMILES,TMEM16A inh,CRFBP-R2 agonist,MPTP block,ANO1 activ,GRIN3A LBD mod,CRFBP-R2 block
O=C(NC1CCCCC1)C(c1cccs1)N(Cc1cccs1)C(=O)c1cccs1 (configuration not stated),i,-1,7,i,2,6
CCOc1ccc(CCNC(=O)COC(=O)c2ccc(OC(C)C)cc2)cc1OCC,i,-3,1,i,1,5
CCc1cccc(NC(=O)Cn2ncn3c(cc4ccccc43)c2=O)c1,i,0,1,i,-1,18
Cc1ccc(C(=O)NCC(=O)NCC(c2cccs2)N(C)C)cc1C (configuration not stated),.,1,1,i,-1,13
CS(=O)(=O)N(Cc1ccc(Cl)cc1)c1ccc(C(=O)NCCSc2ccccn2)cc1,i,54*,-2,i,-10,2
O=C(COC(=O)Cc1cccs1)Nc1ccc(OC(F)(F)F)cc1,i,-3,-1,i,-3,4
CCOCCn1c(CN2CCN(c3ccc(OC)cc3)CC2)nc2c1c(=O)n(C)c(=O)n2C,i,0,0,i,-1,10
CC(=O)OC1COC(OC2C(O)C(C)OC(OC3C(OC4CCC5(C)C(CCC6(C)C5CC=C5C7CC(C)(C)CCC7(C(=O)O)CCC56C)C4(C)CO)OCC(O)C3O)C2O)C(O)C1OC(C)=O (configuration not stated),100*,.,.,.,.,.
Cc1ccccc1-c1cccc([C@@H]2C[C@H]3[C@H](CON3C)CN2C(=O)C(C)(C)C)c1,.,-5,-1,.,0,-11
CCN(C(=O)COC(=O)c1ccc(=O)n(Cc2ccccc2)n1)C1CCCCC1,.,-3,0,i,-2,-2
O=C(COc1ccccc1C(=O)O)Nc1cccc2ccccc12,.,-3,-1,i,4,0
COC(=O)c1sc(NC(=O)/C=C/c2ccc(C)cc2)nc1C,i,2,3,i,23*,-13
Cc1ccc(C(=O)N2CC(C)SC2=Nc2cccc(S(=O)(=O)N(C)C)c2)cc1 (configuration not stated),i,1,1,i,-1,12
CC(NC(=O)Cc1ccc(-c2ccccc2)cc1)c1ccccc1 (configuration not stated),i,-2,3,-18*,-3,14
CC1CCCCC1NC(=O)/C(C#N)=C/c1ccc2c(c1)OCCO2 (configuration not stated),i,1,.,.,13*,-66
O=c1cc(CSc2ccc(Cl)cc2)nc(-c2ccccn2)[nH]1,i,0,-2,i,8,-19
Cn1nc(C(=O)Nc2cccc(S(=O)(=O)N3CCCCC3)c2)c2ccccc2c1=O,.,1,0,i,-11,-23
Cc1ccc(S(=O)(=O)N2C[C@@H]3[C@H]4CC[C@H](C4)[C@@H]3[C@@H](C)[C@@H]2C2CCCCC2=O)cc1 (some centres not stated),.,4,-1,.,0,8
COC(=O)c1ccc(N2C(c3cccc(OC)c3)=Cc3ccc(F)cc3C2c2c(C)[nH]c3ccccc23)cc1 (configuration not stated),.,.,1,.,.,.
CC1CCN(S(=O)(=O)c2ccc(C(C)C)cc2)CC1,i,90*,-2,i,1,-257
Oc1cccc(/C=C/c2ccc3cccc(O)c3n2)c1,i,-1,-2,i,20*,33
Oc1ccccc1-c1cc(-c2ccc3c(c2)OCCO3)n[nH]1,i,12,3,i,16*,-62
CC(C)C(=O)Nc1cccc(C(=O)Nc2ccc(S(=O)(=O)Nc3nccs3)cc2)c1,i,0,-2,i,-8,2
COC(=O)C(Cc1ccc(OC(=O)c2ccc(C(F)(F)F)cc2)cc1)N1Cc2ccccc2C1=O (configuration not stated),100*,5,4,i,-2,-9
O=C(Nc1ccccc1)OCCCCCOC(=O)Nc1ccccc1,i,0,0,i,46*,-5
SMILES,TMEM16A inh,CRFBP-R2 agonist,MPTP block,ANO1 activ,GRIN3A LBD mod,CRFBP-R2 block
Cc1ccc(N=C2C(=O)Nc3ccc(C)c(Br)c32)cc1,25*,-1,0,i,-2,-7
Cc1noc(C)c1S(=O)(=O)N1CCC(C(=O)N2CCN(c3ccc(F)cc3)CC2)CC1,i,-5,.,.,-3,60*
COc1ccc(/C=C2\S/C(=N/S(=O)(=O)c3cccs3)NC2=O)cc1,i,0,11,i,-5,69*
N=C1/C(=C\c2ccc(-c3cccc(Cl)c3)o2)C(=O)N=C2SC=C(c3ccccc3)N12,i,4,5,i,13*,-22
Cc1cccc(NC(=O)CNC(=O)[C@H]2O[C@@H](n3cnc4c(N)ncnc43)[C@H](O)[C@@H]2O)c1C,.,.,-1,.,.,.
Cn1cc(C(=O)c2ccc(Cl)cc2)cc1-c1nc2ccccc2n1C,100*,1,-1,i,-1,-9
O=C(NC1CCCC1)C(c1ccc(F)cc1)N(Cc1ccc(F)cc1)C(=O)c1ccn[nH]1 (configuration not stated),i,0,1,i,17*,-4
CC(=O)c1ccc(NC(=O)COc2ccccc2C(=O)Nc2ccccc2)cc1,i,-1,5,i,15*,-2
CCOc1ccc(NC(=O)C(C)Oc2ccccc2C(=O)Nc2cccc(Cl)c2Cl)cc1 (configuration not stated),i,0,3,i,12*,19
Cc1cc(C)cc(N2C(=O)c3nccnc3C2=O)c1,i,-4,2,i,14*,-5
NS(=O)(=O)c1ccc(C(=O)Nc2ccc(-c3nc4cccnc4s3)cc2)cc1,i,-4,2,i,30*,-12
COc1ccc(CCN(Cc2nc(-c3ccccc3)no2)Cc2nc(-c3ccccc3)no2)cc1OC,i,0,1,i,16*,-1
COc1ccccc1-c1cnnc(N/N=C/c2ccc(-c3cccc(Br)c3)o2)n1,i,2,3,i,-3,-28
Cc1cccc(N2CCN(CC(=O)Nc3ccc(S(=O)(=O)N4CCOCC4)cc3)CC2)c1C,25*,0,2,i,-6,2
O=c1cc(-c2ccccc2)cc(-c2ccccc2)n1O,i,-3,1,i,-4,-10
Cn1c(C(=O)Nc2ccccc2)cc2sccc21,i,-2,0,i,22*,10
O=C(CSCc1ccc(Cl)cc1)Nc1cccc(C(=O)Nc2ccccc2C(=O)O)c1,i,0,1,i,10*,25
Cc1ccc2nc(-c3sc4nc(C)ccc4c3N)[nH]c2c1,i,0,0,i,25*,10
NC(=O)c1cc(-c2ccncc2)nc2ccc(Cl)cc12,i,1,-1,i,2,-15
Cc1ccc(Sc2ncccc2C(=O)NCc2cc([N+](=O)[O-])ccc2O)cc1C,i,-2,2,i,-7,-3
O=C(N/N=C/c1ccc([N+](=O)[O-])o1)c1cc2c(ccc3ccccc32)o1,.,-2,-1,i,-10,18
